This is a sample that favours compounds with a hit; in the whole collection about 8% have one here.
HCMV antiviral = inhibitors of human cytomegalovirus; activity change, negative = inhibition, % at 57.5 µM; HFF cells, HCMV-luciferase reporter, 72 h; active compounds read low; AID 1259415; 410,000 tested, 4.5% active; in the data active means activity change below about -60%; inconclusive means no clear call, values can overlap the other calls; inactive means above about -39%; further: on the % scale 0 is the no-effect control and ±100 the full control effect
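HFF cells seeded 16 h at 37C, treated with compounds, infected with luciferase-reporter HCMV at MOI 1 PFU/cell; luciferase read at 72 h post infection, normalized to buffer-only and Salinomycin controls.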
SARS PLP yeast = blocks SARS-CoV papain-like protease in a yeast assay | 330,000 tested, 0.19% active | S. cerevisiae expressing SARS-CoV PLpro, growth rescue | AID 485353 | Potency, µM (doses to about 32.9 µM), inactives show top-dose activity, positive = growth rescue, hits mostly activators; calls by dose curve; further: potency means the concentration at half of the fitted maximal effect; 0% is about no effect; nearly all actives have a fitted effect of over 55% in size
LASV entry inh = blocks Lassa virus binding to or entry into cells. Lassa virus pseudotype entry inhibition, cell reporter. 300,000 tested, 1.2% active. AID 540256. Potency, µM (highest dose often 37.9 µM), for inactives: top-dose activity change, negative = inhibition, usual class: inhibitors; calls by dose curve; tested in HEK293 cells; further: potency means the concentration at half of the fitted maximal effect; on the % scale 0 is the no-effect control and ±100 the full control effect; nearly all actives have a fitted effect of over 50% in size
Marburg entry inh = inhibitors of Marburg virus binding or cell entry. Marburg virus pseudotyped entry inhibition, cell reporter. Potency, µM (series often up to 37.8 µM), for the others: at the top dose activity change, negative = inhibition, usual class: inhibitors. 300,000 tested, 1.8% active. AID 540276; calls by dose curve; tested in HEK293 cells; further: potency means the concentration at half of the fitted maximal effect; on the % scale 0 is the no-effect control and ±100 the full control effect
HCV inh = HCV inhibition. Huh7.5.1 HCVcc-Cre infection, luciferase reporter, 44 h. 340,000 tested, 3.4% active. Potency, µM (top dose mostly 41.8 µM), for inactives: top-dose activity change, negative = inhibition, most hits filed as inhibitors. AID 651820; active means well fitted inhibition curve with a large enough effect; inconclusive means small, poorly fitted or top-dose-only effect, or another doubt; inactive means no such curve, though single readings can be large or run the other way; further: potency means the concentration at half of the fitted maximal effect; on the % scale 0 is the no-effect control and ±100 the full control effect
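Cells (1,000/well) were plated 4 h before compound, then infected with HCVcc-Cre virus (~0.5 moi). After 44 h further culture, infection was read as luciferase luminescence following a 15 min substrate incubation at room temperature.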
FMDV antiviral = antivirals against foot and mouth disease virus; FMDV antiviral cell-based qHTS; Potency, µM (doses to about 57.9 µM), without a hit: top-dose activity change, negative = inhibition, hits mostly inhibitors; 410,000 tested, 1.2% active; AID 1159524; calls by dose curve; tested in HEK293T cells; further: read-out not given here; potency means the concentration at half of the fitted maximal effect; on the % scale 0 is the no-effect control and ±100 the full control effect; nearly all actives have a fitted effect of over 45% in size
An asterisk follows results filed as active; ? = inconclusive; / = not tested or not shown; ! = a repeat was not active; [ ] = dose if it differs, or a comment.

SMILES | HCMV antiviral | SARS PLP yeast | LASV entry inh | Marburg entry inh | HCV inh | FMDV antiviral
Cc1ccc(C(C)C)c(OCC(=O)N2CCC(c3nc4ccccc4o3)CC2)c1 | 154 | / | 2%[46.1 µM] | -30%[46.1 µM] | / | -26%
O=C(Nc1ccc(N2CCOCC2)cc1)c1cccc(S(=O)(=O)N2CCCCCC2)c1 | ? | 2% | / | / | ? | -15%
COC(=O)c1nc(-c2ccc3c(n2)C(=O)C(N)=C(OC)C3=O)c(N)c(-c2ccc(OC)c(OC)c2O)c1C | ? | 1% | ? | ? | 2.2µM* | ?
COc1cccc(N2CCN(C(=O)c3cc4c(=O)n(Cc5cccs5)ccc4nc3C)CC2)c1 | 2 | / | -16%[46.1 µM] | / | / | ?
COc1ccc(NC(=O)Cn2cc(C(=O)c3ccc(C)c(C)c3)c(=O)c3cc(OC)ccc32)cc1 | 0 | / | 25%[46.1 µM] | 16%[46.1 µM] | / | 6%
Cc1sc2ncnc(N3CCC(C(=O)NCC(=O)Nc4ccc(F)c(F)c4)CC3)c2c1C | -35 | -5% | ? | ? | 8.9µM* | ?
COc1ccc(N(Cc2cccs2)C(=O)c2ccc(C(C)(C)C)cc2)cc1 | -9 | / | -2%[46.1 µM] | ? | / | -4%
Cc1onc(-c2ccccc2)c1C(=O)Nc1ccc(NC(=O)c2c(-c3ccccc3)noc2C)cc1 | -5 | / | / | / | -19% | -17%
COc1ccc(OC)c(NC(=O)CCNC(=O)Cn2cnc3ccccc3c2=O)c1 | 3 | -4% | 20%[46.1 µM] | -1%[46.1 µM] | -8% | -19%
CC(C)NC(=O)NC(=O)CSc1nnc(COc2ccccc2F)n1C(C)C1CC2CCC1C2 (stereo not given) | 20 | -7% | 18µM* | ? | ? | 28µM*
O=C(CCCN1CCC(O)(c2ccc(Br)cc2)CC1)c1ccc(F)cc1 | 39 | / | / | / | ? | -19%
Cc1ccc(NS(=O)(=O)c2ccc(C)c(NC(=O)c3ccc(S(=O)(=O)N4CCCCCC4)cc3)c2)c(C)c1 | -64* | / | / | / | / | -18%
CCOC(=O)N1CCC(NC(=O)CSCc2nc(-c3cccc(OC)c3)oc2C)CC1 | -93* | 3% | -9% | ? | ? | ?
Cc1ccc(CNC(=O)C(=O)NCC2OCCN2S(=O)(=O)c2ccc(Br)cc2)cc1 (stereo not given) | ? | 2% | 7.9µM* | ? | / | ?
Cc1c(OCC(=O)NCC(O)c2ccccc2)ccc2c(-c3ccccc3)cc(=O)oc12 (stereo not given) | ? | -1% | / | / | 32µM* | -10%
C/C(=N\NC(=O)C(C)Oc1ccc([N+](=O)[O-])cc1)c1ccccn1 (stereo not given) | -104* | -2% | 12µM* | ? | ? | -26%
O=C(c1ccc2c(c1)OCO2)N1CCOc2ccc(CN3CCC(Oc4cccnc4)CC3)cc2C1 | / | / | / | / | / | -13%
O=C(N/N=C/c1cn(-c2cccs2)nc1-c1ccccc1)c1ccccc1O | -14 | -71% | 13µM* | 16µM* | ? | 20µM*
C(=NN1CCCCCC1)c1cccc2ccccc12 | -20 | / | 17% | 17% | 12% | 44%
O=C(NC12CC3CC(CC(C3)C1)C2)c1ccc(COc2ccc(Cl)cc2[N+](=O)[O-])o1 | / | -8% | ? | ? | 8.9µM* | ?
N/C(=N\OC(=O)N1CCOCC1)c1ccc(Br)cc1 | -76* | -2% | / | / | ? | 26%
O=C1CCCC2=C1[C@H]1O[C@](CCCCN3C(=O)c4ccccc4C3=O)(Cc3ccccc31)O2 | / | / | / | -2%[14.2 µM] | / | /
CCCCNC(=O)C(c1ccc(OCC(=O)OC)c(C(=O)OC)c1)N(CCOC)C(=O)CCCCCN1C(=O)NC(c2ccc(-c3ccccc3)cc2)C(C(=O)OCc2ccccc2)=C1C (stereo not given) | -95* | -1% | / | / | / | /
COc1ccc2c([N+](=O)[O-])c(C)[nH]c2c1 | -15 | / | / | / | / | /
COc1ccc2nc(C)cc(Nc3ccc(N4CCOCC4)cc3)c2c1 | -86* | 0% | -16% | ? | ? | /
C=CCn1cccc(C(=O)Nc2ccc(N(C)C)cc2)c1=O | / | -3% | / | / | -11% | 41%

Screening results from PubChem BioAssay.
